In PubChem BioAssay (EPA / NIEHS):
Several values for one entry are separate records, joined by “and”; a condition that tells them apart may be missing. Equal values may be shown once. Inconclusive results are not listed. Activity calls are given as the source filed them. How the source made its calls: active means hit-call score of the fitted dose curve at least 0.9, where 1 is the maximum; inconclusive means response in the unintended direction; inactive means score below 0.9.

Columns and labels:
[1] = ACEA_ER_AUC_viability: ACEA Biosciences xCELLigence Real-Time Cell Analysis on Estrogen Receptor Agonism for Viability (AID 2283782);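 further: continuous compound exposure with impedance area under curve over 80 h; hit means loss of impedance signal meaning reduced cell growth or viability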
In short: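 T-47D; phenol red-free RPMI1640 + 10% CS-FBS; 8 conc., 1:4 serial, max 100 uM final, ≤0.5% DMSO; n = 2; continuous exposure; impedance monitored to 80 h post-dose; AUC vs DMSO.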

[2] = system: turtle Estrogen Receptor (ESR1), gene 101933533; test: ATG_trERa_XSP1: Attagene TRANS-FACTORIAL Multi-Species (XSP1) HepG2 Assay for turtle Estrogen Receptor (ESR1) (AID 2283781)
In short: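 Activity was taken as gain of reporter transcript over DMSO controls. HepG2 cells carrying GAL4-UAS-driven reporters were exposed for 24 h before RNA was extracted and reporter sequences were measured by fluorescence after capillary separation.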

[3] = system: turtle Androgen Receptor (AR), gene 101947425; test: ATG_trAR_XSP1: Attagene TRANS-FACTORIAL Multi-Species (XSP1) HepG2 Assay for turtle Androgen Receptor (AR) (AID 2283786)
In short: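 HepG2 cells transiently transfected with a turtle AR–GAL4 chimera and GAL4-UAS reporter, co-treated with 3 nM 6-alpha-fluorotestosterone for partial stimulation. Reporter mRNA is quantified at 24 h by RT-PCR and capillary electrophoresis, gain-of-signal versus DMSO.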

[4] = biological target: Estrogen receptor beta (Homo sapiens) (UniProt Q92731); test: ATG_hERb_XSP1: Attagene TRANS-FACTORIAL Multi-Species (XSP1) HepG2 Assay for human Estrogen Receptor (ESR2) (AID 2283788)
In short: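 Measured endpoint is transcriptional gain of signal from a GAL4-UAS reporter controlled by chimeric ERβ in HepG2 liver cells. Exposure lasts 24 h alongside 3 nM 6-alpha-fluorotestosterone, with DMSO as negative control.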

[5] = ATG_M_19_XSP1: Attagene TRANS-FACTORIAL Multi-Species (XSP1) HepG2 Assay for M19 Transcription Factor (Internal Marker) (AID 2283798)
In short: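 HepG2 cells transiently transfected with multiplexed GAL4-UAS reporter units, dosed 24 h with 3 nM 6-alpha-fluorotestosterone present for partial AR stimulation. Reporter mRNA measured by RT-PCR with capillary electrophoresis; gain-of-signal fitted relative to DMSO.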

[6] = ATG_M_32_XSP1: Attagene TRANS-FACTORIAL Multi-Species (XSP1) HepG2 Assay for M32 Transcription Factor (Internal Marker) (AID 2283799)
In short: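 HepG2 cells transiently transfected with multi-species TRANS reporter units, dosed 24 h with 3 nM 6-alpha-fluorotestosterone present. Internal-marker reporter mRNA quantified by RT-PCR and capillary electrophoresis; positive-direction fit versus DMSO.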

[7] = biological target: human Thyroid hormone Receptor alpha (TRa), THRA (gene 7067) (UniProt P10827); test: ATG_hTRa_XSP1: Attagene TRANS-FACTORIAL Multi-Species (XSP1) HepG2 Assay for human Thyroid hormone Receptor alpha (TRa) (AID 2283805)
In short: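 HepG2 cells transiently transfected with GAL4-UAS reporter units expressing chimeric NR-Gal4 proteins, dosed 24 hours with 3 nM 6-alpha-fluorotestosterone present. Reporter mRNA measured by RT-PCR and capillary electrophoresis; gain of signal fitted versus DMSO.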

[8] = system: turtle Thyroid Hormone Receptor, alpha (TRa), gene 101949057; test: ATG_trTRa_XSP1: Attagene TRANS-FACTORIAL Multi-Species (XSP1) HepG2 Assay for turtle Thyroid Hormone Receptor, alpha (TRa) (AID 2283806)
In short: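 HepG2 cells transiently transfected with GAL4-UAS reporter units and chimeric receptor-Gal4 constructs, with 3 nM 6-alpha-fluorotestosterone present. Reporter mRNA was quantified 24 h after dosing by RT-PCR, 6-FAM labelling and capillary electrophoresis; gain of signal versus DMSO.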

[9] = biological target: zebrafish Thyroid Hormone Receptor alpha (TRa), thraa (gene 30670) (UniProt Q98867); test: ATG_zfTRa_XSP1: Attagene TRANS-FACTORIAL Multi-Species (XSP1) HepG2 Assay for zebrafish Thyroid Hormone Receptor alpha (TRa) (AID 2283807)
In short: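 HepG2 cells transiently transfected with GAL4-UAS reporter units including a zebrafish TRa–Gal4 chimera, dosed 24 h with 3 nM 6-alpha-fluorotestosterone present. Reporter mRNA quantified by RT-PCR and capillary electrophoresis; gain versus DMSO.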

AR (gene 367) [10] = biological target: AR (gene 367) (UniProt P10275); test: ACEA_AR_agonist_80hr: ACEA Biosciences xCELLigence Real-Time Cell Analysis on Androgen Receptor Agonism for Proliferation (AID 2283783);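 further: hits increase impedance growth signal above DMSO baseline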
In short: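 Androgen-driven proliferation in 22Rv1 cells is tracked as electrical impedance, taken 80 h after continuous exposure to compound (eight concentrations, 1:4 steps, maximum 100 uM final). Activity is fitted in the positive direction with DMSO as baseline.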

[11] = STM_H9_NormalizedViability: Cytotoxicity Assessment at 120 hours in the Stemina devTOX quickPredict H9 human embryonic stem cell (hESC)-based Assay (AID 2283784)
In short: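 Pluripotent H9 hESCs were exposed, with chemical and media replaced every 24 h. Viability was read by CellTiter-Fluor fluorescence, background-corrected and normalized to the 0.1% DMSO neutral control per plate. Loss of signal was fitted.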

AR (gene 367) [12] = biological target: AR (gene 367) (UniProt P10275); test: ACEA_AR_antagonist_80hr: ACEA Biosciences xCELLigence Real-Time Cell Analysis on Androgen Receptor Antagonism for Proliferation (AID 2283787);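 further: 22Rv1 human prostate cancer cells with growth followed by electrical impedance; hits lower the impedance growth signal relative to DMSO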
In short: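 Growth-kinetic antagonist readout in 22Rv1 cells, taken 80 h after continuous compound exposure. Activity fitted as signal loss relative to DMSO negative control.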

[13] = ATG_M_06_XSP1: Attagene TRANS-FACTORIAL Multi-Species (XSP1) HepG2 Assay for M06 Transcription Factor (Internal Marker) (AID 2283790)
In short: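 Transfected HepG2 multi-reporter system treated 24 h in the presence of 3 nM 6-alpha-fluorotestosterone. The M06 internal marker transcript was quantified by RT-PCR with capillary electrophoresis as a background control, and gain of signal was scored versus DMSO.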

[14] = ATG_M_61_XSP1: Attagene TRANS-FACTORIAL Multi-Species (XSP1) HepG2 Assay for M61 Transcription Factor (Internal Marker) (AID 2283797)
In short: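 HepG2 cells transiently transfected with multiplexed GAL4-driven reporter units, dosed 24 h with 3 nM 6-alpha-fluorotestosterone present. Reporter mRNA quantified by RT-PCR, 6-FAM labelling, HpaI digestion and capillary electrophoresis; internal-marker background control, gain of signal versus DMSO.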

[15] = biological target: frog Thyroid hormone Receptor alpha (TRa), thra-a (gene 397942) (UniProt P15204); test: ATG_frTRa_XSP1: Attagene TRANS-FACTORIAL Multi-Species (XSP1) HepG2 Assay for frog Thyroid hormone Receptor alpha (TRa) (AID 2283804)
In short: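 HepG2 cells transiently transfected with frog TRa-GAL4 chimeric reporter units, dosed 24 hr with 3 nM 6-alpha-fluorotestosterone present; reporter mRNA quantified by RT-PCR, fluorescent labelling and capillary electrophoresis, gain of signal versus DMSO.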

[16] = biological target: Peroxisome proliferator-activated receptor gamma (Homo sapiens) (UniProt P37231); test: ATG_hPPARg_XSP1: Attagene TRANS-FACTORIAL Multi-Species (XSP1) HepG2 Assay for human Peroxisome Proliferator-activated Receptor gamma (PPARg) (AID 2283800)
In short: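 HepG2 cells transiently transfected with GAL4-UAS reporter units carrying chimeric NR-Gal4 proteins; 3 nM 6-alpha-fluorotestosterone present. After 24 h dosing, reporter mRNA quantified by RT-PCR and capillary electrophoresis; gain of signal relative to DMSO.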

[17] = system: zebrafish Peroxisome Proliferator-activated Receptor gamma (PPARg), gene 557037; test: ATG_zfPPARg_XSP1: Attagene TRANS-FACTORIAL Multi-Species (XSP1) HepG2 Assay for zebrafish Peroxisome Proliferator-activated Receptor gamma (PPARg) (AID 2283801)
In short: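 HepG2 cells transiently transfected with GAL4-UAS reporter units including a zebrafish PPARg–GAL4 chimera, dosed 24 h with 3 nM 6-alpha-fluorotestosterone present. Reporter mRNA quantified by RT-PCR, FAM labelling, HpaI digestion and capillary electrophoresis; induction versus DMSO.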

[18] = biological target: mouse Peroxisome Proliferator-activated Receptor gamma (PPARg), Pparg (gene 19016) (UniProt P37238); test: ATG_mPPARg_XSP1: Attagene TRANS-FACTORIAL Multi-Species (XSP1) HepG2 Assay for mouse Peroxisome Proliferator-activated Receptor gamma (PPARg) (AID 2283802)
In short: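 HepG2 cells transiently transfected with GAL4-UAS reporter units driven by mouse PPARg–GAL4 chimera; 3 nM 6-alpha-fluorotestosterone present. After 24 h dosing, reporter mRNA quantified by RT-PCR, fluorescent labelling and capillary electrophoresis; gain of signal versus DMSO.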

[19] = biological target: Nuclear receptor subfamily 1 group I member 2 (Mus musculus) (UniProt O54915); test: ATG_mPXR_XSP1: Attagene TRANS-FACTORIAL Multi-Species (XSP1) HepG2 Assay for mouse Pregnane X Receptor (PXR) (AID 2283803)
In short: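 Transiently transfected HepG2 cells expressing a receptor-Gal4 chimera drive a GAL4-UAS reporter; 3 nM 6-alpha-fluorotestosterone included. Reporter mRNA read 24 h post-dose by RT-PCR and capillary electrophoresis; gain of signal relative to DMSO.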

[20] = biological target: GAL4 Transcription Factor (Internal Marker), GAL4 (gene 855828) (UniProt P04386); test: ATG_GAL4_XSP1: Attagene TRANS-FACTORIAL Multi-Species (XSP1) HepG2 Assay for GAL4 Transcription Factor (Internal Marker) (AID 2283789)
In short: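 HepG2 cells transiently transfected with multiplexed GAL4-UAS reporter units were exposed for 24 h with 3 nM 6-alpha-fluorotestosterone present. Reporter mRNA was quantified by RT-PCR, FAM labelling, HpaI digestion and capillary electrophoresis; background-control readout, gain-of-signal versus DMSO.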

Measured: AC50

Chain of human Thyroid hormone Receptor alpha (TRa), THRA (gene 7067) (P10827 whole entry, looked up, the tested form may be a part): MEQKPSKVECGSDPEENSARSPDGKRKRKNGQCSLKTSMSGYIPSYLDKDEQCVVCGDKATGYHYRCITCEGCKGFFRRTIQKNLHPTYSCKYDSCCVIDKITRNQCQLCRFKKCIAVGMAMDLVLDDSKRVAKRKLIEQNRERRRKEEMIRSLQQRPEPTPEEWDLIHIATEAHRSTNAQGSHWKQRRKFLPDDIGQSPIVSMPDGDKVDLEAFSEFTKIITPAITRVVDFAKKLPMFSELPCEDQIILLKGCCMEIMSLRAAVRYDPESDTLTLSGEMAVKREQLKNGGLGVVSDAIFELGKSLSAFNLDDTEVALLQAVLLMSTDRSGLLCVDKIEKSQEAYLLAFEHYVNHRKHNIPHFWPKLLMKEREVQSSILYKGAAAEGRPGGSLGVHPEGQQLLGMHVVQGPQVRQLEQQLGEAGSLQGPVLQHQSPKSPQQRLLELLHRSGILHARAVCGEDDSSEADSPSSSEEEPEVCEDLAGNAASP
Chain of zebrafish Thyroid Hormone Receptor alpha (TRa), thraa (gene 30670) (Q98867 whole entry, looked up, the tested form may be a part): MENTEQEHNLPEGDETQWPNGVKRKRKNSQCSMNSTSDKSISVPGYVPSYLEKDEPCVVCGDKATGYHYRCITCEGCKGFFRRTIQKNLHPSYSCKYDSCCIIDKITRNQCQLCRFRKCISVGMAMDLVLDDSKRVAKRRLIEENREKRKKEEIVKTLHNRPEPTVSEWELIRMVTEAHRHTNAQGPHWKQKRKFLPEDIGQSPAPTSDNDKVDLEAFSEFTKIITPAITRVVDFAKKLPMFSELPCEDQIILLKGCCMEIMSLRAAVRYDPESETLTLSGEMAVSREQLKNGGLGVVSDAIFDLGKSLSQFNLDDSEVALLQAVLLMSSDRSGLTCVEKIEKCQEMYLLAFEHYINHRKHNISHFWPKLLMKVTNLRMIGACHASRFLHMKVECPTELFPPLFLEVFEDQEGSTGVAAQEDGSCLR
Chain of AR (gene 367) (P10275 whole entry, looked up): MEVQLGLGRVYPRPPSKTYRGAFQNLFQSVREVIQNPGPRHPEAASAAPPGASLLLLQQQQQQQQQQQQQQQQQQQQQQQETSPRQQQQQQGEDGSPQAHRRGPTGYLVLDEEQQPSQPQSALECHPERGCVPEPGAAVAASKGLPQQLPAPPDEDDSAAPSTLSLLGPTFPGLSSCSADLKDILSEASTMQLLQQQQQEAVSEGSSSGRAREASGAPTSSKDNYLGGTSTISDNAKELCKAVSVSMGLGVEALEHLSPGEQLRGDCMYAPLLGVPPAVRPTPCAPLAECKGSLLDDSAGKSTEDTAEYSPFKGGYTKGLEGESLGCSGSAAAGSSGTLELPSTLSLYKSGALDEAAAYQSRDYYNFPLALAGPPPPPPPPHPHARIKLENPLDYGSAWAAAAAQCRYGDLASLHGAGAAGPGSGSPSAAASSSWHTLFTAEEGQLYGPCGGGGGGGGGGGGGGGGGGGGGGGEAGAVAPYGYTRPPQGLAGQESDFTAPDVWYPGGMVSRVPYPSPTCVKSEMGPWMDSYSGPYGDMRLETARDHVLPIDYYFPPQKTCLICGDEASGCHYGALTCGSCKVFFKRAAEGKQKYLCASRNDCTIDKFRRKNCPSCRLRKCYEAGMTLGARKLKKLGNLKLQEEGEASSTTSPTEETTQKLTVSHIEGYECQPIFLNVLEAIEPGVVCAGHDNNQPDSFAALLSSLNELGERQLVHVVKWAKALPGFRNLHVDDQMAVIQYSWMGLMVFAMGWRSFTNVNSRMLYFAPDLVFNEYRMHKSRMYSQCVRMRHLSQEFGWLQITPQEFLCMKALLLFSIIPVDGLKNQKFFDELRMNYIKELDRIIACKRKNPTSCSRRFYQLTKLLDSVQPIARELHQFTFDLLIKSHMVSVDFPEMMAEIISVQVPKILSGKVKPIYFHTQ
Chain of frog Thyroid hormone Receptor alpha (TRa), thra-a (gene 397942) (P15204 whole entry, looked up, the tested form may be a part): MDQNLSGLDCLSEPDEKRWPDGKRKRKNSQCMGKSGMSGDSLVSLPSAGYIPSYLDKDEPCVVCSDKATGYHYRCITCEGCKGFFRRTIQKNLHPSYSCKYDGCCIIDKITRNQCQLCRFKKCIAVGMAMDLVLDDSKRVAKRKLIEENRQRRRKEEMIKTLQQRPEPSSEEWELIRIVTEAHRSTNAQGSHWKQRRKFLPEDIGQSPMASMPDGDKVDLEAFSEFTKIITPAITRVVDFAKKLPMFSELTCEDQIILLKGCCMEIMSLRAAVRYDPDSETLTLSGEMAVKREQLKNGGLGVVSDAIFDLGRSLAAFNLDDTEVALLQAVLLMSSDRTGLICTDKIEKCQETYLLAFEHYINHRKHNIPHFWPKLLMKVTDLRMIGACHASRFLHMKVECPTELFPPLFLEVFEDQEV
Chain of Estrogen receptor beta (Homo sapiens) (Q92731 whole entry, looked up, the tested form may be a part): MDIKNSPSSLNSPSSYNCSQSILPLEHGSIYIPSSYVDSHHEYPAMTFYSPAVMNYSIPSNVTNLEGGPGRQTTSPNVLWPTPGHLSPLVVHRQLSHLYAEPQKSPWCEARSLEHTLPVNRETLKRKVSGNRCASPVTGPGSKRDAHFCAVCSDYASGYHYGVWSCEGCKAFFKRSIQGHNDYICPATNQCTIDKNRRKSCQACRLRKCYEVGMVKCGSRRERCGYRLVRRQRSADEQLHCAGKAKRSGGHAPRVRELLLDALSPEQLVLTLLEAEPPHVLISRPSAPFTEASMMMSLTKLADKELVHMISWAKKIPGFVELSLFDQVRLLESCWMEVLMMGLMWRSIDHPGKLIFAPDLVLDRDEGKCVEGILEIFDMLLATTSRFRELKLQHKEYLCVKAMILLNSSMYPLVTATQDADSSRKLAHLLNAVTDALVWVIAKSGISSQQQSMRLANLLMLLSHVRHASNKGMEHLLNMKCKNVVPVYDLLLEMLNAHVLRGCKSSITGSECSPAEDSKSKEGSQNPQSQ
Chain of Peroxisome proliferator-activated receptor gamma (Homo sapiens) (P37231 whole entry, looked up, the tested form may be a part): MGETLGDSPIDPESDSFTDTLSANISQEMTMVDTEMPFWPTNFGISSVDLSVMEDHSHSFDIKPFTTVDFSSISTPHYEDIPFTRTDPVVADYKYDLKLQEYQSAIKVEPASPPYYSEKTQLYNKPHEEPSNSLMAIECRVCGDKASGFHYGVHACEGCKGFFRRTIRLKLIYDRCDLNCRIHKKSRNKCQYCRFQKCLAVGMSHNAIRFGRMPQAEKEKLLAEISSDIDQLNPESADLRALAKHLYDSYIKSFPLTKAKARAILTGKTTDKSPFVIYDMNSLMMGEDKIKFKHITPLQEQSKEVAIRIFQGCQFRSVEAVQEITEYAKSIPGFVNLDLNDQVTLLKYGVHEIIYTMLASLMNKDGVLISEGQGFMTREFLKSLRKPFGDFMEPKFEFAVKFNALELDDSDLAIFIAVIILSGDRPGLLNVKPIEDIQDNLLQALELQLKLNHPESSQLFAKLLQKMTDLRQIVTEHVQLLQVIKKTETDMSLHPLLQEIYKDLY
Chain of Nuclear receptor subfamily 1 group I member 2 (Mus musculus) (O54915 whole entry, looked up, the tested form may be a part): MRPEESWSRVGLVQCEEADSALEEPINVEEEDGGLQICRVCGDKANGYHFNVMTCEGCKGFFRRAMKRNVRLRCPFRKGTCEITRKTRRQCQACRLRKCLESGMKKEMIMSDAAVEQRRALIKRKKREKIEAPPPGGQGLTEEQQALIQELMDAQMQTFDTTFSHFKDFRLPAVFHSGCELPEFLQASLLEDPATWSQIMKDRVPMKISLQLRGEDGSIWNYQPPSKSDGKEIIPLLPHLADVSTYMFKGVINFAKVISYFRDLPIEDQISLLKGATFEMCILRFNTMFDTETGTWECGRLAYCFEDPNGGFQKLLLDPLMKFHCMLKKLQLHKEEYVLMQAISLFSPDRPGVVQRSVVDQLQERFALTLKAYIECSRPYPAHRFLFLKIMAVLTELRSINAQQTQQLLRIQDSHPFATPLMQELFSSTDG
Chain of mouse Peroxisome Proliferator-activated Receptor gamma (PPARg), Pparg (gene 19016) (P37238 whole entry, looked up, the tested form may be a part): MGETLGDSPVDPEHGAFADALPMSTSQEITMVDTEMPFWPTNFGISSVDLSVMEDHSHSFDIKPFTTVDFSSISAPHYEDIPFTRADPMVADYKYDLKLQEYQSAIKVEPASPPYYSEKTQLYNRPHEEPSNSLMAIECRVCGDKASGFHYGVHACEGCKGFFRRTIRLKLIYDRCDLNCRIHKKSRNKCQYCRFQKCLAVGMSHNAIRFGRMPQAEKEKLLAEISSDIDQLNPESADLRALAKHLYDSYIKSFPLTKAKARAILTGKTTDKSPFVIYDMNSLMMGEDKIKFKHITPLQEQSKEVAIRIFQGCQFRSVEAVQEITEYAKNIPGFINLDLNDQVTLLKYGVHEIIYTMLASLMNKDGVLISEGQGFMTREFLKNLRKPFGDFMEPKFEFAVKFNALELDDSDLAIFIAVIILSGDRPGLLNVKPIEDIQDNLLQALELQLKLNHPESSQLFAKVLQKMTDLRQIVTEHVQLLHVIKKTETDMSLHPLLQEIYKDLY

[O-][Cl+2]([O-])O
inactive: [1]

COC(=O)Cc1ccccc1
active: [1] 30.7 µM

C[C@]12CCC(=O)C[C@@H]1CC[C@@H]1[C@@H]2CC[C@]2(C)[C@@H](O)CC[C@@H]12
active: [3] 0.168 µM
inactive: [2] | [4] | [5] | [6] | [7] | [8] | [9]

CCOC(=O)Nc1cccc(OC(=O)Nc2ccccc2)c1
inactive: [1]

N#CCCO
active: [1] 22 µM

O=P(O)(O)CN(CP(=O)(O)O)CP(=O)(O)O
inactive: [1]

CC(C)(OO)c1ccccc1
active: [1] 14.7 µM

O=C1C2(Cl)C3(Cl)C4(Cl)C(Cl)(Cl)C5(Cl)C3(Cl)C1(Cl)C5(Cl)C24Cl (stereo not drawn)
active: [2] 0.383 µM | [1] 10.4 µM and 7.76 µM and 8.91 µM | AR (gene 367) [12] 7.92 µM
inactive: AR (gene 367) [10] | [11] | [13] | [14] | [15] | [7] | [8] | [9]

Nc1cccc2ccccc12
active: [1] 80.2 µM

CCN(CC)C(=O)Cl
inactive: [1]

CC1(C)CCC(Cc2ccc(Cl)cc2)C1(O)Cn1cncn1 (stereo not drawn)
inactive: [2] | [13] | [14] | [6] | [16] | [17] | [8] | [9]
active: [1] 74.5 µM | [18] 78.6 µM | [19] 2.24 µM

CC12CC1(C)C(=O)N(c1cc(Cl)cc(Cl)c1)C2=O (stereo not drawn)
active: [2] 30.9 µM | AR (gene 367) [12] 78.4 µM | [18] 39.2 µM | [19] 19.7 µM
not listed: [3] | [5] | [6] | AR (gene 367) [10] | [17]
inactive: all other assays above
